Data from PubChem BioAssay (EPA / NIEHS).
Activity calls are given as the source filed them. Rule for the calls: active = hit-call score of the fitted dose curve at least 0.9, where 1 is the maximum; inactive = score below 0.9.

What was measured:
[1] = read-out: Monocyte Chemoattractant Protein-1 (MCP1), CCL2 (gene 6347); test: BSK_4H_MCP1: BioMAP Diversity Plus: 4H Assay for Monocyte Chemoattractant Protein-1 (MCP1) Biomarker Activity (AID 2283018); settings: primary human endothelial cells (HUVEC); actives raise or lower the signal
Summary of the method: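 ELISA read-out of MCP-1 from human vascular endothelial primary cells taken at 24 hours after compound exposure. Activity was fitted in both directions relative to DMSO, which served as negative control.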

[2] = read-out: Interleukin-8 (IL8), CXCL8 (gene 3576); test: BSK_3C_IL8: BioMAP Diversity Plus: 3C Assay for Interleukin-8 (IL8) Biomarker Activity (AID 2283020); settings: primary human endothelial cells (HUVEC); actives raise or lower the signal
Summary of the method: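 ELISA read-out of IL-8 from human umbilical vein endothelium, measured 24 h after chemical dosing. Activity is expressed relative to DMSO negative control, with both increases and decreases fitted.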

[3] = read-out: Monokine induced gamma interferon (MIG), CXCL9 (gene 4283); test: BSK_3C_MIG: BioMAP Diversity Plus: 3C Assay for Monokine induced gamma interferon (MIG) Biomarker Activity (AID 2283021); settings: primary human endothelial cells (HUVEC); actives raise or lower the signal;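 for AC50: MIG protein level measured by immunoassay in the treated endothelial cultures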
Summary of the method: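 Read-out is ELISA detection of MIG on human umbilical vein endothelial cells, taken 24 h after dosing. Gain or loss of signal was scored relative to DMSO controls using bidirectional curve fitting.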

[4] = BSK_3C_SRB: Viability Assessment in the BioMAP Diversity Plus: 3C Assay (AID 2283023); settings: primary human endothelial cells (HUVEC);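 note: fitted both ways against DMSO so a hit may be signal rise or drop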
Summary of the method: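 Cytotoxicity readout in parallel HUVEC 3C cultures: after 24 h compound exposure, cells fixed with 10% TCA, stained with 0.1% SRB and read at 560 nm. Gain or loss relative to DMSO fitted.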

[5] = BSK_3C_Vis: BioMAP Diversity Plus: 3C Assay for Morphology Visualization (AID 2283025); settings: primary human endothelial cells (HUVEC);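 note: fitted both ways so gain or loss versus DMSO counts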;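 for AC50: light microscopy image of cell morphology used as background control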
Summary of the method: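 Chemicals were added to primary human umbilical vein endothelium, cells were incubated 24 h, and morphology was then visualized by light microscopy. Gain or loss of signal was fitted bidirectionally relative to DMSO.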

[6] = read-out: Pselectin, SELP (gene 6403); test: BSK_4H_Pselectin: BioMAP Diversity Plus: 4H Assay for Pselectin Biomarker Activity (AID 2283026); settings: primary human endothelial cells (HUVEC); actives raise or lower the signal
Summary of the method: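 ELISA read-out of P-selectin on human umbilical vein endothelium after 24 h of dosing. Values derive from bidirectional fitting relative to DMSO. Parallel SRB protein staining flagged overt cytotoxicity.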

[7] = BSK_4H_SRB: Viability Assessment in the BioMAP Diversity Plus: 4H Assay (AID 2283027); settings: primary human endothelial cells (HUVEC);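 note: cells exposed to compound for 24 h before staining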;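 for AC50: curves fitted both ways versus DMSO so AC50 may be loss or gain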
Summary of the method: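 Human umbilical vein endothelial cells were dosed with chemical and, after 24 h, fixed with 10% TCA, stained with 0.1% sulforhodamine B, and read at 560 nm to give total protein as a cytotoxicity measure. Bidirectional fitting relative to DMSO control.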

[8] = BSK_BE3C_SRB: Viability Assessment in the BioMAP Diversity Plus: BE3C Assay (AID 2283028); settings: primary human bronchial epithelial cells;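 for AC50: fitted both ways so AC50 may mark signal gain or loss versus DMSO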
Summary of the method: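 Cytotoxicity read-out: SRB (0.1%) staining of TCA-fixed (10%) human lung bronchial epithelial cells, absorbance 560 nm, 24 h post-dosing. Curves fitted both directions relative to DMSO.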

[9] = read-out: Thrombomodulin, THBD (gene 7056); test: BSK_3C_Thrombomodulin: BioMAP Diversity Plus: 3C Assay for Thrombomodulin Biomarker Activity (AID 2283029); settings: primary human endothelial cells (HUVEC); actives raise or lower the signal
Summary of the method: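 Read-out is ELISA of thrombomodulin on human umbilical vein endothelium 24 h after chemical dosing. Gain or loss of signal is scored relative to DMSO. Overt cytotoxicity is checked in parallel cultures by sulforhodamine B staining.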

[10] = read-out: Urokinase-type plasminogen activator receptor (uPAR), PLAUR (gene 5329); test: BSK_4H_uPAR: BioMAP Diversity Plus: 4H Assay for Urokinase-type plasminogen activator receptor (uPAR) Biomarker Activity (AID 2283030); settings: primary human endothelial cells (HUVEC); actives raise or lower the signal
Summary of the method: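 uPAR level read by ELISA on HUVEC cultures (BioMAP 4H) 24 h post-dosing, analyzed for gain or loss relative to DMSO. Parallel SRB staining assessed overt cytotoxicity.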

[11] = read-out: Vascular endothelial growth factor receptor 2 (Homo sapiens) (UniProt P35968); test: BSK_4H_VEGFRII: BioMAP Diversity Plus: 4H Assay for Vascular endothelial growth factor receptor 2 (VEGFR2) Biomarker Activity (AID 2283031); settings: primary human endothelial cells (HUVEC); actives raise or lower the signal;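 for AC50: cell-surface VEGFR2 protein level quantified by ELISA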
Summary of the method: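 Measured by ELISA after 24 h of compound treatment: VEGFR2 on primary human umbilical vein endothelial cells, fitted in both directions relative to DMSO. Parallel cultures received SRB staining (560 nm) for overt cytotoxicity.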

[12] = read-out: Vascular cell adhesion molecule 1 (VCAM1), VCAM1 (gene 7412); test: BSK_4H_VCAM1: BioMAP Diversity Plus: 4H Assay for Vascular cell adhesion molecule 1 (VCAM1) Biomarker Activity (AID 2283033); settings: primary human endothelial cells (HUVEC); actives raise or lower the signal
Summary of the method: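 ELISA read-out of VCAM-1 on human umbilical vein endothelium 24 hours after chemical dosing; gain or loss of signal was fitted relative to DMSO, with sulforhodamine B staining of parallel cultures flagging overt cytotoxicity.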

[13] = read-out: Interferon-gamma inducible Protein 10 (IP10), CXCL10 (gene 3627); test: BSK_BE3C_IP10: BioMAP Diversity Plus: BE3C Assay for Interferon-gamma inducible Protein 10 (IP10) Biomarker Activity (AID 2283034); settings: primary human bronchial epithelial cells; actives raise or lower the signal
Summary of the method: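 Chemical is dosed onto human lung bronchial epithelial primary cells, cultures are incubated 24 h, and IP-10 is then quantified by ELISA. Gain or loss of signal is fitted in both directions relative to DMSO.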

[14] = read-out: Monokine induced gamma interferon (MIG), CXCL9 (gene 4283); test: BSK_BE3C_MIG: BioMAP Diversity Plus: BE3C Assay for Monokine induced gamma interferon (MIG) Biomarker Activity (AID 2283035); settings: primary human bronchial epithelial cells; actives raise or lower the signal
Summary of the method: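 ELISA read-out of MIG in human lung bronchial epithelial primary cultures, 24 h post-dosing. Bidirectional curve fit vs DMSO baseline.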

[15] = read-out: Transforming growth factor beta 1 (TGFb1), TGFB1 (gene 7040); test: BSK_BE3C_TGFb1: BioMAP Diversity Plus: BE3C Assay for Transforming growth factor beta 1 (TGFb1) Biomarker Activity (AID 2283036); settings: primary human bronchial epithelial cells; actives raise or lower the signal
Summary of the method: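 Primary human lung bronchial epithelial cells; compound exposure 24 h; TGF-b1 by ELISA; bidirectional fit, DMSO baseline. Parallel SRB total-protein staining for cytotoxicity.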

[16] = read-out: Plasminogen activator inhibitor-1 (PAI1), SERPINE1 (gene 5054); test: BSK_BE3C_PAI1: BioMAP Diversity Plus: BE3C Assay for Plasminogen activator inhibitor-1 (PAI1) Biomarker Activity (AID 2283037); settings: primary human bronchial epithelial cells; actives raise or lower the signal
Summary of the method: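 Primary human lung bronchial epithelial cells; chemical dosing; 24 h; PAI-1 measured by ELISA; bidirectional fit referenced to DMSO as negative control.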

[17] = read-out: urokinase plasminogen activator (uPA), PLAU (gene 5328); test: BSK_BE3C_uPA: BioMAP Diversity Plus: BE3C Assay for urokinase plasminogen activator (uPA) Biomarker Activity (AID 2283038); settings: primary human bronchial epithelial cells; actives raise or lower the signal
Summary of the method: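 ELISA for uPA on human primary bronchial epithelial cultures 24 h post-treatment, gain or loss against DMSO. Parallel SRB staining (0.1% after 10% TCA fixation, 560 nm) assessed overt cytotoxicity.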

[18] = read-out: Urokinase-type plasminogen activator receptor (uPAR), PLAUR (gene 5329); test: BSK_BE3C_uPAR: BioMAP Diversity Plus: BE3C Assay for Urokinase-type plasminogen activator receptor (uPAR) Biomarker Activity (AID 2283039); settings: primary human bronchial epithelial cells; actives raise or lower the signal
Summary of the method: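 Human bronchial epithelial primary cells; chemical exposure 24 h; uPAR by ELISA; bidirectional fit vs DMSO control.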

[19] = read-out: Interleukin-6 (IL6), IL6 (gene 3569); test: BSK_CASM3C_IL6: BioMAP Diversity Plus: CASM3C Assay for Interleukin-6 (IL6) Biomarker Activity for (AID 2283040); settings: primary human coronary artery smooth muscle cells; actives raise or lower the signal
[20] = read-out: Macrophage colony-stimulating factor (MCSF), CSF1 (gene 1435); test: BSK_CASM3C_MCSF: BioMAP Diversity Plus: CASM3C Assay for Macrophage colony-stimulating factor (MCSF) Biomarker Activity (AID 2283044); settings: primary human coronary artery smooth muscle cells; actives raise or lower the signal;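 note: M-CSF protein amount quantified by ELISA after 24 h exposure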

Measured: AC50

c1ccc(Nc2ccc3ccccc3c2)cc1
active: [1] 30.7 µM | [2] 31.9 µM | [3] 33 µM | [4] 30.2 µM | [5] 8.8 µM | [7] 32.5 µM | [8] 30 µM | [10] 31.3 µM | [12] 29.5 µM | [13] 20 µM | [16] 20 µM | [20] 20 µM
inactive: [6] | [9] | [11] | [14] | [15] | [17] | [18] | [19]

O=[N+]([O-])C=Cc1ccccc1
active: [1] 8.93 µM | [2] 10 µM | [3] 11.4 µM | [4] 9.73 µM | [5] 8.8 µM | [6] 5.78 µM | [7] 5.27 µM | [8] 24.3 µM | [10] 5.14 µM | [12] 11.5 µM | [13] 2.48 µM | [14] 3.89 µM | [15] 5.17 µM | [17] 1.03 µM | [18] 5.37 µM | [19] 31.3 µM | [20] 20 µM
inactive: [9] | [11] | [16]

COCC(=O)N(c1c(C)cccc1C)N1CCOC1=O
inactive: all assays above

Nc1ccc(-c2ccc(N)c(N)c2)cc1N
active: [1] 20 µM | [6] 24.9 µM | [16] 11.1 µM | [20] 8.36 µM
inactive: all other assays above

CC(C)(C)C(=O)CCl
active: [12] 25.7 µM | [20] 0.65 µM
inactive: all other assays above

O=C1C(Cl)=C(Cl)C(=O)C(Cl)=C1Cl
inactive: [8] | [15] | [17]
active: [1] 12.3 µM | [2] 20 µM | [3] 29.2 µM | [4] 4.97 µM | [5] 4.54 µM | [6] 12.8 µM | [7] 11.9 µM | [9] 5.02 µM | [10] 31.9 µM | [11] 34.3 µM | [12] 13.5 µM | [13] 33.2 µM | [14] 35.6 µM | [16] 20 µM | [18] 29.2 µM | [19] 20 µM | [20] 20 µM
